In PubChem BioAssay (NCATS) one finds Potency data, which are given here for 17 compounds.

The nature of experiment [1]: NS1 protein of Zika virus - qHTS assay to identify small molecule inhibitors in human HEK 293 cells (AID 1347053). Note: series mostly up to about 46 µM; nearly all actives have a fitted effect of over 55% in size. A digest of the protocol: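 HEK 293; 20 h pre-culture, 37 C/5% CO2; cpd 1 h pre-infection; ZIKV MR766, MOI = 0.5, 24 h, 37 C; TR-FRET NS1 readout (two anti-NS1 Abs); norm. to no-virus vs infected.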
A short description of experiment [2]: qHTS of pediatric cancer cell lines to identify multiple opportunities for drug repurposing: Primary screen for TC32 cells (AID 1347089). Note: nearly all actives have a fitted effect of over 60% in size. In outline: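 Measured quantity: luminescence from CellTiter-Glo, reflecting metabolically active TC32 cells following 48 h of compound. Curves came straight from multi-point titrations, with 8 or 11 points in primary and 11 in confirmatory screening.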

Experiment [3] can be described thus: qHTS of pediatric cancer cell lines to identify multiple opportunities for drug repurposing: Primary screen for DAOY cells (AID 1347090). Note: series mostly up to about 46 µM; nearly all actives have a fitted effect of over 55% in size. In outline:
(§1)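 Viability measured as metabolically active cells via CellTiter-Glo luminescence following 48 hours of compound exposure, 11-point dilutions in confirmatory testing. 500-1,000 cells/well plated 5 hours before dosing; controls were DMSO and 2.3 µM bortezomib.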

Experiment [4] can be described thus: qHTS of pediatric cancer cell lines to identify multiple opportunities for drug repurposing: Primary screen for SJ-GBM2 cells (AID 1347091). In outline: as §1
Experiment [5] in a line: qHTS of pediatric cancer cell lines to identify multiple opportunities for drug repurposing: Primary screen for A673 cells (AID 1347092). Note: nearly all actives have a fitted effect of over 45% in size. A digest of the protocol: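 Cells are plated, rested 5 h, dosed by pintool, incubated 48 h, then lysed with CellTiter-Glo and read by luminescence. DMSO is the neutral control; bortezomib at 2.3 uM final is the positive control.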
A short description of experiment [6]: qHTS of pediatric cancer cell lines to identify multiple opportunities for drug repurposing: Primary screen for BT-37 cells (AID 1347094). Note: series mostly up to about 57 µM. In outline: (§2)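 Readout: CellTiter-Glo luminescence, 48 h treatment. Controls DMSO (neutral) and bortezomib 2.3 µM final (positive). Potency and efficacy taken from primary-screen concentration-response curves.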
Experiment [7] in a line: qHTS of pediatric cancer cell lines to identify multiple opportunities for drug repurposing: Primary screen for NB-EBc1 cells (AID 1347095). A digest of the protocol: as §2
Experiment [8] is described as follows: qHTS of pediatric cancer cell lines to identify multiple opportunities for drug repurposing: Primary screen for U-2 OS cells (AID 1347096). Note: nearly all actives have a fitted effect of over 50% in size. In outline:
(§3)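 Viability after 48 h compound treatment at 37C, 500-1,000 cells/well, read as ATP luminescence with CellTiter-Glo. Primary screens used 11-point (MIPE, 0.78 nM-46 µM) or 8-point (NPC, 0.59 nM-46 µM) final concentrations; follow-up screens used 11-point dilutions.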

The nature of experiment [9]: qHTS of pediatric cancer cell lines to identify multiple opportunities for drug repurposing: Primary screen for Saos-2 cells (AID 1347097). Note: nearly all actives have a fitted effect of over 40% in size. A digest of the protocol: as §2
Experiment [10] can be described thus: qHTS of pediatric cancer cell lines to identify multiple opportunities for drug repurposing: Primary screen for SK-N-SH cells (AID 1347098). Note: nearly all actives have a fitted effect of over 65% in size. Note: potency is the fitted concentration of half-maximal effect. In outline:
(§4)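 Cells (500-1,000/well) rested 5 h, then received compounds for 48 h; metabolically active cells were measured by CellTiter-Glo luminescence. Final concentrations spanned up to 46 µM (MIPE, 11-point) or 0.59 nM-46 µM (NPC, 8-point) in primary screens, 11-point in follow-ups.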

Experiment [11] can be described thus: qHTS of pediatric cancer cell lines to identify multiple opportunities for drug repurposing: Primary screen for NB1643 cells (AID 1347099). Note: nearly all actives have a fitted effect of over 50% in size. In outline: as §2
Experiment [12] can be described thus: qHTS of pediatric cancer cell lines to identify multiple opportunities for drug repurposing: Primary screen for LAN-5 cells (AID 1347100). A digest of the protocol: as §3
Experiment [13] in a line: qHTS of pediatric cancer cell lines to identify multiple opportunities for drug repurposing: Primary screen for BT-12 cells (AID 1347101). Note: nearly all actives have a fitted effect of over 25% in size. In outline: as §4
A short description of experiment [14]: qHTS of pediatric cancer cell lines to identify multiple opportunities for drug repurposing: Primary screen for Rh18 cells (AID 1347102). Note: nearly all actives have a fitted effect of over 65% in size. A digest of the protocol:
as §3

The nature of experiment [15]: qHTS of pediatric cancer cell lines to identify multiple opportunities for drug repurposing: Primary screen for OHS-50 cells (AID 1347103). Note: nearly all actives have a fitted effect of over 40% in size. Note: potency is the fitted concentration of half-maximal effect. A digest of the protocol: as §4
A short description of experiment [16]: qHTS of pediatric cancer cell lines to identify multiple opportunities for drug repurposing: Primary screen for SK-N-MC cells (AID 1347093). Note: series mostly up to about 46 µM. In outline: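 Metabolically active cells were quantified by ATP-dependent luminescence (CellTiter-Glo, 15 min at room temperature) following 48 h treatment. Cells had been plated at 500-1,000 per well and settled for 5 h beforehand.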

Each structure is given as a SMILES string. Results filed as inconclusive are left out. Calls of active or inactive are those of the source. Calls come from the whole dose curve; as a rule, active = well fitted curve in the direction sought with a large enough effect; inconclusive = small, poorly fitted or top-dose-only effect, or another doubt; inactive = no such curve, though single readings can be large; an effect the other way counts as inactive or inconclusive.

On to `CN(C)CCOC(c1ccccc1)c1ccc(Br)cc1` (stereo not given), for which the Potency entry in experiment [1], in [2], in experiment [3], in [4], in [5] and in experiment [6] was “inactive” throughout. Besides, the Potency result in experiment [7], in [8], in experiment [9], in experiment [11], in experiment [12] and in [13] was “inactive” in each case. Further, the Potency entry in experiment [14] is “inactive”. Besides, the Potency in experiment [10] was 15.4 µM (active); in experiment [15] it was 21.9 µM (active).

Turning to `CN1N=C(C(N)=O)CCC1=O`, the Potency entry in [1], in experiment [2], in experiment [3], in [4], in [16] and in [6] was “inactive” each time. The Potency result in experiment [7], in experiment [8], in [9], in experiment [10], in experiment [11] and in [12] was “inactive” each time. The Potency result in experiment [13] and in [15] was “inactive” in each case.

Regarding `CC(=O)/C=C/C=C1/C2CCC(C2)C1(C)C` (stereo not given), the Potency result in experiment [1], in [2], in experiment [3], in experiment [4], in experiment [5] and in experiment [6] was “inactive” each time. The Potency entry in experiment [7], in [8], in experiment [9], in experiment [10], in [11] and in experiment [12] was “inactive” throughout. Besides, the Potency result in experiment [13], in experiment [14] and in experiment [15] was “inactive” throughout.

Regarding `CC(C)OC(=O)c1cc2c(OCC(O)CNC(C)(C)C)cccc2[nH]1` (stereo not given), the Potency entry in [1], in experiment [2], in experiment [3], in experiment [4], in experiment [16] and in [6] was “inactive” in each case. In addition, the Potency entry in [8], in experiment [9], in experiment [10], in experiment [11], in [12] and in experiment [13] was “inactive” each time. In [14], the Potency result is “inactive”.

Consider `CCCOc1ccc2c(c1)CC[C@@H]1[C@@H]2CC[C@]2(C)C(OC)CC[C@@H]12` (stereo not given in full), for which the Potency result in experiment [1], in [2], in [3], in [4], in [16] and in experiment [6] was “inactive” throughout. For the same compound, the Potency result in experiment [7], in experiment [8], in experiment [9], in experiment [10], in experiment [11] and in [12] was “inactive” throughout. Besides, the Potency entry in experiment [13] is “inactive”.

`CC(C)(c1ccc(O)cc1)c1ccc(O)cc1`: the Potency entry in [1], in experiment [2], in experiment [3], in experiment [4], in experiment [5] and in [6] was “inactive” each time. Moreover, the Potency entry in experiment [8], in experiment [11], in experiment [12] and in experiment [14] was “inactive” each time.

As to `CCO[C@H](Cc1ccc(OCCc2ccc(OS(C)(=O)=O)cc2)cc1)C(=O)O`, the Potency result in [1], in experiment [2], in experiment [3], in experiment [4], in experiment [16] and in experiment [6] was “inactive” in each case. Besides, the Potency entry in experiment [7], in experiment [8], in experiment [9], in experiment [10], in experiment [11] and in experiment [12] was “inactive” in each case. Besides, the Potency result in [13], in experiment [14] and in [15] was “inactive” each time.

On to `CCOCCn1c(C2CCN(CCc3ccc(C(C)(C)C(=O)O)cc3)CC2)nc2ccccc21`, for which the Potency entry in [1], in experiment [2], in experiment [3], in experiment [4], in [5] and in [6] was “inactive” throughout. Further, the Potency entry in [7], in experiment [8], in experiment [9], in [11], in experiment [12] and in experiment [13] was “inactive” in each case. In addition, the Potency result in experiment [14] and in experiment [15] was “inactive” in each case.

For `CCCCN(CCCC)C(C(N)=O)c1ccc(OC)cc1` (stereo not given), the Potency result in [1], in experiment [2], in experiment [3], in experiment [4], in experiment [16] and in [6] was “inactive” in each case. Further, the Potency result in experiment [7], in experiment [8], in experiment [9], in experiment [10], in experiment [11] and in experiment [12] was “inactive” each time. The Potency entry in experiment [13] and in experiment [14] was “inactive” throughout.

`CCCCCN(CCCOC)C(=O)C(CCC(=O)O)NC(=O)c1ccc(Cl)c(Cl)c1` (stereo not given): the Potency entry in [1], in [2], in [3], in [4], in experiment [16] and in experiment [6] was “inactive” throughout. Further, the Potency result in [7], in experiment [8], in experiment [9], in [10], in [11] and in experiment [12] was “inactive” in each case. For the same compound, the Potency entry in experiment [13] and in experiment [14] was “inactive” throughout.

For `COc1ccc(OC(=O)N(CC(=O)O)Cc2ccc(OCCc3nc(-c4ccccc4)oc3C)cc2)cc1`, the Potency entry in experiment [1], in experiment [2], in [3], in experiment [4], in experiment [5] and in experiment [6] was “inactive” in each case. For the same compound, the Potency result in experiment [8], in experiment [10], in experiment [11], in [12] and in experiment [13] was “inactive” each time.

For `COC(=O)c1cc(Cl)ccc1NS(=O)(=O)C(F)(F)F`, the Potency entry in experiment [1], in experiment [2], in experiment [3], in [4], in experiment [16] and in [6] was “inactive” each time. Moreover, the Potency result in experiment [7], in experiment [8], in experiment [9], in experiment [11], in experiment [12] and in experiment [13] was “inactive” in each case. Also, the Potency result in [14] and in experiment [15] was “inactive” in each case.

On to `COC(=O)C1=C(C)NC(COC(N)=O)=C(C(=O)OC(C)C)C1c1cccc(Cl)c1Cl` (stereo not given), for which the Potency entry in experiment [1], in experiment [2], in experiment [3], in [4], in [5] and in experiment [8] was “inactive” throughout. In addition, the Potency entry in [11], in experiment [12] and in [14] was “inactive” in each case. In addition, the Potency in [10] was 24.4 µM (active).

Regarding `CC1CCCCN1CCCOC(=O)c1ccc(OC2CCCCC2)cc1` (stereo not given), the Potency entry in experiment [1], in [2], in experiment [3], in experiment [4], in [16] and in experiment [6] was “inactive” throughout. Besides, the Potency entry in experiment [7], in experiment [11], in experiment [12] and in experiment [14] was “inactive” each time. In addition, the Potency in experiment [15] is 24.6 µM (active).

On to `Nc1nc2ccccc2n1Cc1ccc(F)cc1`, for which the Potency result in [1], in [2], in experiment [3], in [4], in [16] and in experiment [6] was “inactive” throughout. In addition, the Potency result in [7], in [8], in experiment [9], in [10] and in experiment [11] was “inactive” in each case. Moreover, in experiment [15], the Potency was 17.4 µM (active).

Take `C[C@H](CN1CCCC1)C(=O)c1ccc(C(F)(F)F)cc1`: the Potency result in experiment [1], in [2], in [3], in experiment [4], in [16] and in experiment [6] was “inactive” in each case. The Potency result in experiment [7], in [10], in experiment [11], in experiment [13], in experiment [14] and in [15] was “inactive” each time.

As for `CCOC(=O)[C@H](CCc1ccccc1)N[C@@H](C)C(=O)N(CC(=O)O)C1Cc2ccccc2C1`, the Potency entry in experiment [1], in [2], in experiment [3], in experiment [4], in experiment [16] and in [6] was “inactive” each time. Besides, the Potency entry in experiment [7], in experiment [8], in [9], in experiment [11], in experiment [12] and in [13] was “inactive” each time. Further, the Potency result in experiment [15] is “inactive”.
